Data: paper PMC7862700, “An all-to-all approach to the identification of sequence-specific readers for epigenetic DNA modifications on cytosine”

Experiments:
Test in all cases: DAPPL (digital affinity profiling via proximity ligation, sequencing); 10 mM Tris-HCl pH 7.5, 50 mM NaCl, 1 mM DTT, 4% glycerol, room temperature, 30 min; GST-TFs on glutathione beads, 16-mer random dsDNA library, 0.1% formaldehyde crosslink after washing; high values mean tight binding
Settings in all cases: protein: recombinant; tags: N-terminal GST; dsDNA, one strand shown
ELK1 = target: T1, ELK1 (Homo sapiens, UniProt P19419 1-428)
T1 sequence: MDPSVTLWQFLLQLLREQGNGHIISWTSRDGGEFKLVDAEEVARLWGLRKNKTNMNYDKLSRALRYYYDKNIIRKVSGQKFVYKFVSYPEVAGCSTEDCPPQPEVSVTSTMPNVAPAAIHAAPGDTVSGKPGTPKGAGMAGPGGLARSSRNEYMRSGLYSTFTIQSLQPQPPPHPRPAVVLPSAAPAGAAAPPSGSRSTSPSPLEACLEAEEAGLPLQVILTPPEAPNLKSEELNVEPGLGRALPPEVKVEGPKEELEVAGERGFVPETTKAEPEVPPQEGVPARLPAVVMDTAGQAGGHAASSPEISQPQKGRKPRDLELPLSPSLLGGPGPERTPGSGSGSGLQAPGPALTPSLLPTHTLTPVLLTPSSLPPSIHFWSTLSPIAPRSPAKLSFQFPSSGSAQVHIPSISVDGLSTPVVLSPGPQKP
Outline: (§1)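 A tag-only sample was pooled with DNA-barcoded human transcription factors that had been expressed in yeast as GST fusions and captured on glutathione beads. The pools were incubated for 30 min at room temperature with 200 nmole of a random double-stranded 16-mer DNA library in Tris/NaCl/DTT/glycerol buffer, then washed, crosslinked with 0.1% formaldehyde, proximity-ligated (BsaI/T4 ligase, 1 h, 37 °C), PCR-amplified and sequenced on an Illumina NextSeq500. Binding signal is each hexamer's read frequency for a factor divided by its frequency for the tag-only sample.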

GABPA = target: T2, GABPA (Homo sapiens, UniProt Q06546 1-454)
T2 sequence: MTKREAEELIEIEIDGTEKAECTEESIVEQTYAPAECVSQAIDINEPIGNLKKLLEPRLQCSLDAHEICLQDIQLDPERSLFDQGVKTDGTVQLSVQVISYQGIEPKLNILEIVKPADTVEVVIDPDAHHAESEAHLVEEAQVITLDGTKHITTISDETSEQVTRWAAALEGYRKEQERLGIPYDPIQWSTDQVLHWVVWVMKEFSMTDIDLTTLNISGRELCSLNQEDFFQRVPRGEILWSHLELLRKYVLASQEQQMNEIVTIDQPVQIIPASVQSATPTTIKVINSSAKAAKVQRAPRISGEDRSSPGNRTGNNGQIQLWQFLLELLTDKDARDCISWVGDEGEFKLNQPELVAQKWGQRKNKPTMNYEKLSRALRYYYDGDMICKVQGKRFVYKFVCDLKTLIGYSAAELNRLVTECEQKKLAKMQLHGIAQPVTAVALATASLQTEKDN
Outline: as §1

ERG = target: T3, ERG (Homo sapiens, UniProt P11308 1-479)
T3 sequence: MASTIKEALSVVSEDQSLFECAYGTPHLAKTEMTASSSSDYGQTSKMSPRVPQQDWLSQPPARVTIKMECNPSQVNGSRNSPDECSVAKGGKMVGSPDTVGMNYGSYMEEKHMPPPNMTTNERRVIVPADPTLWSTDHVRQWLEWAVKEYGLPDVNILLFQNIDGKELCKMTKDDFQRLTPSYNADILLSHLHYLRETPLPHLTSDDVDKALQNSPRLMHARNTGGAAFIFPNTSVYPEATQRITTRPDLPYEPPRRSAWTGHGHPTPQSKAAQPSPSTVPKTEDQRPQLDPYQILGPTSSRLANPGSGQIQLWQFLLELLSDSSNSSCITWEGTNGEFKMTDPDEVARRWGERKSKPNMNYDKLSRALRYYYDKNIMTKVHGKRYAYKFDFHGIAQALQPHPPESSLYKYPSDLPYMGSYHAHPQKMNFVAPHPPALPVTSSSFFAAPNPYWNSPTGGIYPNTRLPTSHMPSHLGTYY
Outline: as §1

ELF1 = ELF1 (Homo sapiens, UniProt P32519 1-619)
Chain of ELF1 (P32519 whole entry): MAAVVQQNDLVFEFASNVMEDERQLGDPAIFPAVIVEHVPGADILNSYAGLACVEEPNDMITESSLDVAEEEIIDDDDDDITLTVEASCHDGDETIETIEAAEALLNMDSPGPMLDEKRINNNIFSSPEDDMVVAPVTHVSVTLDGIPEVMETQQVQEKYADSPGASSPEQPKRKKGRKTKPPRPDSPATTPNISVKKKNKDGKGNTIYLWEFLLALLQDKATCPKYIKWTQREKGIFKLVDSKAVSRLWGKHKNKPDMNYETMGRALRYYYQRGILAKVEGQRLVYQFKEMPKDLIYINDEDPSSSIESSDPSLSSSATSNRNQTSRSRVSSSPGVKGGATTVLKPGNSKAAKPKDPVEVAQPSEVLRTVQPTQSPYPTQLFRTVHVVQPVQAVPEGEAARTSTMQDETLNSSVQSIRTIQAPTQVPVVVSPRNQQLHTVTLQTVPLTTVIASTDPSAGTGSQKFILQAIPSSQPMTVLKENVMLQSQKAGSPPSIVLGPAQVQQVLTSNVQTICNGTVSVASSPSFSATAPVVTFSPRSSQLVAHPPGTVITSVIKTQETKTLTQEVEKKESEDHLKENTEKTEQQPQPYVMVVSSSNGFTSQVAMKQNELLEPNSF
Outline: as §1

EHF = target: T4, EHF (Homo sapiens, UniProt Q9NZC4 1-300)
T4 sequence: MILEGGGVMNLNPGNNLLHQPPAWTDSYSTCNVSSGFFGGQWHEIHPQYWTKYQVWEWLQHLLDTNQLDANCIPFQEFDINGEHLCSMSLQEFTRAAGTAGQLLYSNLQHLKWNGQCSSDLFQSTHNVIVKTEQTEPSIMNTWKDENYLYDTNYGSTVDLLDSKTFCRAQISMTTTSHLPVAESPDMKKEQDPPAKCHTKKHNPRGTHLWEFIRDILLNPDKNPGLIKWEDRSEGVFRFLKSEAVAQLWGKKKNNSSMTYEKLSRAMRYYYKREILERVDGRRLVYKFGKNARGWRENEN
Outline: as §1

SPIB = SPIB (Homo sapiens, UniProt Q01892 1-262)
Chain of SPIB (Q01892 whole entry): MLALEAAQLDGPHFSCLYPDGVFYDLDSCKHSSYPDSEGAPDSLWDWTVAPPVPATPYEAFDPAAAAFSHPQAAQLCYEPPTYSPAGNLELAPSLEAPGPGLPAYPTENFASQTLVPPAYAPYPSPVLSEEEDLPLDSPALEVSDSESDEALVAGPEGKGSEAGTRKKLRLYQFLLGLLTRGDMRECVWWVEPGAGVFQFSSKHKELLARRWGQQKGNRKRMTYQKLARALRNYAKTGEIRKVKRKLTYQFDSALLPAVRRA
Outline: as §1

FEV = target: T5, FEV (Homo sapiens, UniProt Q99581 1-238)
T5 sequence: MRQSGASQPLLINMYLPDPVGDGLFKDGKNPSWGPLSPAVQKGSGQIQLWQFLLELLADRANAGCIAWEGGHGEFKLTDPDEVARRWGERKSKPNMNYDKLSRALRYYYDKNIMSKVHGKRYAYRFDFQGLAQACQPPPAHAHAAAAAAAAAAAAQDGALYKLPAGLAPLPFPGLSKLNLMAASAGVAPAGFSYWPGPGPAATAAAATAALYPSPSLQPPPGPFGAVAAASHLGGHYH
Outline: as §1

ETV5 = ETV5 (Homo sapiens, UniProt P41161 1-510)
Chain of ETV5 (P41161 whole entry): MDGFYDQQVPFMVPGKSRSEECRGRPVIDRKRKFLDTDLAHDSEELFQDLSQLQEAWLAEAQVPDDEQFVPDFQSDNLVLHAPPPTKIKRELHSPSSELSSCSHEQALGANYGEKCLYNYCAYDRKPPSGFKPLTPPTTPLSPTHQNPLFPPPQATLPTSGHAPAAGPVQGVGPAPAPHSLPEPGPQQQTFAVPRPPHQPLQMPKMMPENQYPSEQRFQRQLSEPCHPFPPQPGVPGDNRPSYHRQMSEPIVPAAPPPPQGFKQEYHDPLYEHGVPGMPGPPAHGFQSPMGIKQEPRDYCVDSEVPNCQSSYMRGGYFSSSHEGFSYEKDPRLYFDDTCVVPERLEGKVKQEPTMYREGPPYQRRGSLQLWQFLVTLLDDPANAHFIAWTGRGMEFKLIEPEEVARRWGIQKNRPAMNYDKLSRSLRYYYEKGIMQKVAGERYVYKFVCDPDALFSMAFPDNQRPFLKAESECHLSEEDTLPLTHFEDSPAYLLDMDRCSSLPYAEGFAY
Outline: as §1

ELF4 = ELF4 (Homo sapiens, UniProt Q99607 1-663)
Chain of ELF4 (Q99607 whole entry): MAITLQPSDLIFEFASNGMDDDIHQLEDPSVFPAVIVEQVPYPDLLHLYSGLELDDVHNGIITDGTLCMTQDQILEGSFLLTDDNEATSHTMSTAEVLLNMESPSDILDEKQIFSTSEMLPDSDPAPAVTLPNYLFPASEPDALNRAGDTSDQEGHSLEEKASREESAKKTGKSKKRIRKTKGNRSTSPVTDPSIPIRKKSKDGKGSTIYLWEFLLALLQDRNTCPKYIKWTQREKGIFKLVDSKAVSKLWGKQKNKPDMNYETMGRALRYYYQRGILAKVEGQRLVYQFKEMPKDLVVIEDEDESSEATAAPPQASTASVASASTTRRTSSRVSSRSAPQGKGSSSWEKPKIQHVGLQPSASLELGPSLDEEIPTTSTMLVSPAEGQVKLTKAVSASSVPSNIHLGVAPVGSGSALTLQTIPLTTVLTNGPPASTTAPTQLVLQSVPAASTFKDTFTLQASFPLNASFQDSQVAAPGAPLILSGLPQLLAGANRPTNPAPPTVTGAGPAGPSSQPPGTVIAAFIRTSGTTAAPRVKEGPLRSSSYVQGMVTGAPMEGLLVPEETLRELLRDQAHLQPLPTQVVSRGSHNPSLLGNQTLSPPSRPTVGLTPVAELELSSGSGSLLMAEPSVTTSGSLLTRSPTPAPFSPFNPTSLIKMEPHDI
Outline: as §1

ELK4 = target: T6, ELK4 (Homo sapiens, UniProt P28324-2 1-405)
T6 sequence: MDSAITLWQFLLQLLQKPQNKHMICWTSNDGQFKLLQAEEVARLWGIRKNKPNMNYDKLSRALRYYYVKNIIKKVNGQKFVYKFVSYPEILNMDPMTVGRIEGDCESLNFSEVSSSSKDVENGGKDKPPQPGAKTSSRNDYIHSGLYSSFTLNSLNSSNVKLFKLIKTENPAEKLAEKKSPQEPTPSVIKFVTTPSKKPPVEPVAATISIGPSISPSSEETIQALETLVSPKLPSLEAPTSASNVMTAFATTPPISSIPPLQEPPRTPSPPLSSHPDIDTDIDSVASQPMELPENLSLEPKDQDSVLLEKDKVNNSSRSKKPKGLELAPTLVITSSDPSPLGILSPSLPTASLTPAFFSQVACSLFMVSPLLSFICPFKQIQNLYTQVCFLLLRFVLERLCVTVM
Outline: as §1

ELF3 = target: T7, ELF3 (Homo sapiens, UniProt P78545 1-371)
T7 sequence: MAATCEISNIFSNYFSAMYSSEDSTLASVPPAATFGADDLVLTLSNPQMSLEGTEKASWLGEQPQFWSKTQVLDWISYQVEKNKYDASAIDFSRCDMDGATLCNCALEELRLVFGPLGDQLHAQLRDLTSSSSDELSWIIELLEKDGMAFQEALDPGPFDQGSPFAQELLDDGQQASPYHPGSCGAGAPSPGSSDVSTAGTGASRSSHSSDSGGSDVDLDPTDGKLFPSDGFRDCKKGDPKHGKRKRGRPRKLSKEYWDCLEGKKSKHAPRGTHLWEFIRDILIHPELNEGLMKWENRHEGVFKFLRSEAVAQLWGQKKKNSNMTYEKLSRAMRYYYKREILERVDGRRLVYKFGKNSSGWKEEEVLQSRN
Outline: as §1

ETV1 = ETV1 (Homo sapiens, UniProt P50549 1-477)
Chain of ETV1 (P50549 whole entry): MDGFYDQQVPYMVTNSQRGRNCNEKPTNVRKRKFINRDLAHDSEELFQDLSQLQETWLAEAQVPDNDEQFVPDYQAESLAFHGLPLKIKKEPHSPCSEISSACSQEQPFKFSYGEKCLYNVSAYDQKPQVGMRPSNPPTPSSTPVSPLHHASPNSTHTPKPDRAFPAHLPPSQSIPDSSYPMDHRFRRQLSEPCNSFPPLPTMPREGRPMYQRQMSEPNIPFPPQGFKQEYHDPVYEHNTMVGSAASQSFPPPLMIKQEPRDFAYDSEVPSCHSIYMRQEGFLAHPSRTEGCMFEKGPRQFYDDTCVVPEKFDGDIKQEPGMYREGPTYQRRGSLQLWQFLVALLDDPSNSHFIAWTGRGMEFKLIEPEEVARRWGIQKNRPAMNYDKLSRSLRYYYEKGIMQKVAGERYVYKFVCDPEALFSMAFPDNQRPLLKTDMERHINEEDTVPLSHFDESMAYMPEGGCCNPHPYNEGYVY
Outline: as §1

ERF = target: T8, ERF (Homo sapiens, UniProt P50548 1-548)
T8 sequence: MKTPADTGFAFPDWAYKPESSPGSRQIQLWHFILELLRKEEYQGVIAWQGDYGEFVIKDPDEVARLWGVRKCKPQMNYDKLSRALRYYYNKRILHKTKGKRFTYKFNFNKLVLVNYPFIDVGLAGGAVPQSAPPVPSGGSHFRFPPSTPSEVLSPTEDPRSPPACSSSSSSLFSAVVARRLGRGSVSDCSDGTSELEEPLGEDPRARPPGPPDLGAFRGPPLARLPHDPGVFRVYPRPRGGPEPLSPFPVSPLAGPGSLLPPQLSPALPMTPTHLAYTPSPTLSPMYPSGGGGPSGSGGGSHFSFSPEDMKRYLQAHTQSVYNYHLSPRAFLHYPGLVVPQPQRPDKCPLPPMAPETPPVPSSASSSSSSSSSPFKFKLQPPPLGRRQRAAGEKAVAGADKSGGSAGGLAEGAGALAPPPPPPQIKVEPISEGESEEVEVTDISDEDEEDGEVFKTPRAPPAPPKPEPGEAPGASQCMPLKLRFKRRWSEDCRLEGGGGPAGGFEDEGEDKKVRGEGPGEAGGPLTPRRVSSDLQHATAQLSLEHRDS
Outline: as §1

ETV3L = target: T9, ETV3L (Homo sapiens, UniProt Q6ZN32 1-361)
T9 sequence: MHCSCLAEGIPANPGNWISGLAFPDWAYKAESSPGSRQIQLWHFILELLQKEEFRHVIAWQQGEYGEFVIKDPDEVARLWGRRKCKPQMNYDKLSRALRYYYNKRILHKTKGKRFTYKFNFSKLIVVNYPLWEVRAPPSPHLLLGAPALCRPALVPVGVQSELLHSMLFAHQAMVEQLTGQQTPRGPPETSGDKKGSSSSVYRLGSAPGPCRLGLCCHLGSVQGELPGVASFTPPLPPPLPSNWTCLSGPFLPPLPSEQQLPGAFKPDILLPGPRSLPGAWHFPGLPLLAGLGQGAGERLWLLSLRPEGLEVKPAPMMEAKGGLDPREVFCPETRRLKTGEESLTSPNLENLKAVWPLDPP
Outline: as §1

ETS2 = target: T10, ETS2 (Homo sapiens, UniProt P15036 1-469)
T10 sequence: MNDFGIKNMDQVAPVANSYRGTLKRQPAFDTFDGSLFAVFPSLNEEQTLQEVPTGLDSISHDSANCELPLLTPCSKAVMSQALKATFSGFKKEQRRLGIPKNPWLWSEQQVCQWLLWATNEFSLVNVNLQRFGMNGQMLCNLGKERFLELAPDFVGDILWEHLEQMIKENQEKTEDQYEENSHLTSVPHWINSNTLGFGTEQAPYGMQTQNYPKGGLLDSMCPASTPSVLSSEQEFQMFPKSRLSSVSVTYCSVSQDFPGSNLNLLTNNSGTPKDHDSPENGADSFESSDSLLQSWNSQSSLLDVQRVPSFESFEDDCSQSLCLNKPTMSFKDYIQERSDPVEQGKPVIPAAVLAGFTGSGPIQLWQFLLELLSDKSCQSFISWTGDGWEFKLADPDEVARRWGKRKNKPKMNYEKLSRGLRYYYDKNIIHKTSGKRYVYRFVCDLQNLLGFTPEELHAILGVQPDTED
Outline: as §1

SPDEF = target: T11, SPDEF (Homo sapiens, UniProt O95238 1-335)
T11 sequence: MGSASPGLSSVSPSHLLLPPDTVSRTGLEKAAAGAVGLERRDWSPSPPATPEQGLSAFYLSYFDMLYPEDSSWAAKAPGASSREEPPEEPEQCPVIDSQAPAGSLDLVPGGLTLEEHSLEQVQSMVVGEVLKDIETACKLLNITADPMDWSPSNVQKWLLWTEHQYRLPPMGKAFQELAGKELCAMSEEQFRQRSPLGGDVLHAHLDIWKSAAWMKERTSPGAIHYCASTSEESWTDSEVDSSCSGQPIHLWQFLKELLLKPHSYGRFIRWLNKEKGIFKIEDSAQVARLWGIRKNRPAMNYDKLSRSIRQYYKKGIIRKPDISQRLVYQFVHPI
Outline: as §1

ETV7 = target: T12, ETV7 (Homo sapiens, UniProt Q9Y603 1-341)
T12 sequence: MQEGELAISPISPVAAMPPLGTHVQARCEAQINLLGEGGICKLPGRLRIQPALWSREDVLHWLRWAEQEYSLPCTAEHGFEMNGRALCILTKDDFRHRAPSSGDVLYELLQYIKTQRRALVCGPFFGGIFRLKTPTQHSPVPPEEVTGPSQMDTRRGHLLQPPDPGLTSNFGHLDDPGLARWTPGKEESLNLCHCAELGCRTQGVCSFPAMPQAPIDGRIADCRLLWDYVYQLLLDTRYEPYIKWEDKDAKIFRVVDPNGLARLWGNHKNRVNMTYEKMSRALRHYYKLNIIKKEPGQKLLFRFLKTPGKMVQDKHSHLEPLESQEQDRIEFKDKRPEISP
Outline: as §1

ETV3 = target: T13, ETV3 (Homo sapiens, UniProt P41162-2 1-143)
T13 sequence: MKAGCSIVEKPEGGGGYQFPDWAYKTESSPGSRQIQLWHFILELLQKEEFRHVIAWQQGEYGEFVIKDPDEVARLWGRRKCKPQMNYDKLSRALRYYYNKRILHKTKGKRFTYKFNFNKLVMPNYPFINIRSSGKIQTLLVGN
Outline: as §1

ETV6 = ETV6 (Homo sapiens, UniProt P41212 1-452)
Chain of ETV6 (P41212 whole entry): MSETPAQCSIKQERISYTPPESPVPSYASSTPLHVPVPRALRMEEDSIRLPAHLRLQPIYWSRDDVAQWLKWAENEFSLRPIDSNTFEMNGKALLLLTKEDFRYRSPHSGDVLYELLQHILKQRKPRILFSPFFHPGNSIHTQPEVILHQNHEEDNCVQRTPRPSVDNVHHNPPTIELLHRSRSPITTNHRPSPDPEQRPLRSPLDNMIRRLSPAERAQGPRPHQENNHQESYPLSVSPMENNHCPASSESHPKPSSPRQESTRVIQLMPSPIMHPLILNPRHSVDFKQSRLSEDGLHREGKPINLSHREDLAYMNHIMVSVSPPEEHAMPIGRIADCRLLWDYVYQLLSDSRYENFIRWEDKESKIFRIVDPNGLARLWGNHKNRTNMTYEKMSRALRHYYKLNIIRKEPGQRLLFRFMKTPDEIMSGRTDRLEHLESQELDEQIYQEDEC
Outline: as §1

In the case of GTTGTT, the binding signal (ELK1) is reported as 1.12 fold enrichment (6-mer frequency, TF over GST control), the binding signal (GABPA) is reported as 1.04 fold enrichment (6-mer frequency, TF over GST control) and the binding signal (ERG) is reported as 1.02 fold enrichment (6-mer frequency, TF over GST control). The binding signal (ELF1) was 1.09 fold enrichment (6-mer frequency, TF over GST control), the binding signal (EHF) was 1.12 fold enrichment (6-mer frequency, TF over GST control) and the binding signal (SPIB) was 1.22 fold enrichment (6-mer frequency, TF over GST control). For the same sequence, the binding signal (FEV) was 1.1 fold enrichment (6-mer frequency, TF over GST control), the binding signal (ETV5) was 1.02 fold enrichment (6-mer frequency, TF over GST control) and the binding signal (ELF4) was 1.04 fold enrichment (6-mer frequency, TF over GST control). The binding signal (ELK4) was 1.33 fold enrichment (6-mer frequency, TF over GST control), the binding signal (ELF3) was 1.13 fold enrichment (6-mer frequency, TF over GST control) and the binding signal (ETV1) was 1.14 fold enrichment (6-mer frequency, TF over GST control). The binding signal (ERF) was 1.06 fold enrichment (6-mer frequency, TF over GST control), the binding signal (ETV3L) was 1.14 fold enrichment (6-mer frequency, TF over GST control) and the binding signal (ETS2) was 1.06 fold enrichment (6-mer frequency, TF over GST control). For the same sequence, the binding signal (SPDEF) was 1.12 fold enrichment (6-mer frequency, TF over GST control), the binding signal (ETV7) was 1.25 fold enrichment (6-mer frequency, TF over GST control) and the binding signal (ETV3) was 1.11 fold enrichment (6-mer frequency, TF over GST control). For the same sequence, the binding signal (ETV6) was 1.09 fold enrichment (6-mer frequency, TF over GST control).
